About 79,000 compounds went through this panel and 15% of them were active in at least one assay; those are over-represented in the sample as a whole. Unmarked numbers belong to inactive results. The source made the active and inactive calls. No stated cut-off is given here; in the data, active means growth inhibition above about 70%; inactive means the rest.
Key:
[1] = NCI Yeast Anticancer Drug Screen. Data for the rad50 strain (AID 155);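 further: 0% = growth of vehicle-only cultures of the same strain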; conditions: S. cerevisiae rad50 strain growth inhibition, stronger effect = higher value
Summary of the method: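 Compounds were tested on a yeast strain with an engineered DNA damage repair alteration; the reported value is growth inhibition normalised to vehicle treatment.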

[2] = NCI Yeast Anticancer Drug Screen. Data for the mec2-1 strain (AID 157); conditions: S. cerevisiae mec2-1 strain, stronger effect = higher value
Summary of the method: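 Test agents were screened against the mec2-1 yeast strain, with defined DNA repair or cell cycle alteration. Growth was scored as inhibition against vehicle-only controls.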

[3] = NCI Yeast Anticancer Drug Screen. Data for the sgs1 mgt1 strain (AID 161);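 further: 0% = growth of cultures given vehicle only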; conditions: S. cerevisiae sgs1 mgt1 strain, stronger effect = higher value
Summary of the method: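 Mutant yeast exposed to compound; growth scored against vehicle-only wells.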

[4] = NCI Yeast Anticancer Drug Screen. Data for the cln2 rad14 strain (AID 165);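 further: 0% = growth equal to vehicle treated cultures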; conditions: S. cerevisiae cln2 rad14 strain, stronger effect = higher value
Summary of the method: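 Growth of compound-exposed yeast (cln2 rad14 genotype) measured and expressed as inhibition relative to vehicle.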

[5] = NCI Yeast Anticancer Drug Screen. Data for the bub3 strain (AID 167); conditions: S. cerevisiae bub3 mutant strain, stronger effect = higher value
Summary of the method: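 Growth of a checkpoint-deficient yeast mutant is measured after compound exposure. Values represent inhibition relative to vehicle.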

[6] = NCI Yeast Anticancer Drug Screen. Data for the mlh1 rad18 strain (AID 175); conditions: S. cerevisiae mlh1 rad18 strain growth inhibition, stronger effect = higher value
Summary of the method: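 In this whole-cell yeast screen, a strain with altered DNA damage repair is challenged with compound, and its growth is measured against matched vehicle-treated controls.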

[7] = at 5.0 µM (retest, dose inferred, filed as 0.5)
[8] = at 50.0 µM (retest, dose inferred, filed as 5.0)

Structure (SMILES)	growth inhibition [1, 7]	growth inhibition [1, 8]	growth inhibition ([1]; at 50.0 µM)	growth inhibition [2, 7]	growth inhibition [2, 8]	growth inhibition ([2]; at 50.0 µM)	growth inhibition [3, 7]	growth inhibition [3, 8]	growth inhibition ([3]; at 50.0 µM)	growth inhibition [4, 7]	growth inhibition [4, 8]	growth inhibition ([4]; at 50.0 µM)	growth inhibition [5, 7]	growth inhibition [5, 8]	growth inhibition ([5]; at 50.0 µM)	growth inhibition [6, 7]	growth inhibition [6, 8]	growth inhibition ([6]; at 50.0 µM)
O=C(C(=S)c1ccccc1)N(Cc1ccccc1)Cc1ccccc1	-2%	44%	79.3% (active)	1%	25%	88.9% (active)	0%	48%	95.9% (active)	0%	27%	59.4%	4%	41%	93.8% (active)	2%	50%	94.4% (active)
CN(C)c1ccc(C=Nc2ccc(OCCCCCCCCCCC(=O)O)cc2)cc1	100% (active)	100% (active)	82.5% (active)	100% (active)	99% (active)	59.9%	77% (active)	86% (active)	76.7% (active)	77% (active)	92% (active)	75% (active)	73% (active)	84% (active)	84.5% (active)	100% (active)	100% (active)	71.5% (active)
CCCCNC(=O)OCc1c(COC(=O)NCCCC)c(-c2ccc(Cl)c(Cl)c2)n2c1CCC2	33%	98% (active)	26.6%	27%	99% (active)	7.3%	48%	99% (active)	31.2%	53%	98% (active)	70%	56%	98% (active)	4.4%	25%	98% (active)	31.8%
CCCCCCC1CCC(CCCCCCCC(=O)N2CCN(C)CC2)C(C/C=C/CCCCCCCC(=O)N2CCN(C)CC2)C1CCCCC (stereo not given)	3%	93% (active)	98.8% (active)	-1%	75% (active)	99.3% (active)	1%	70% (active)	99.3% (active)	-1%	84% (active)	92.6% (active)	4%	90% (active)	98.7% (active)	6%	95% (active)	98.9% (active)
CN(C)CCCNc1cc(/C=C/c2ccc([N+](=O)[O-])cc2)nc2ccccc12	-6%	70% (active)	80.8% (active)	-3%	38%	68.5%	-2%	60%	86.3% (active)	-4%	64%	39.1%	-6%	45%	60.9%	-3%	56%	91.1% (active)
C[N+](C)(CCO)Cc1ccccc1	-4%	10%	-19.4%	1%	0%	1.6%	-5%	-37%	11.2%	-1%	2%	-30.6%	8%	39%	74.2% (active)	-4%	6%	34%
Clc1ccc(C2=C(c3ccccc3)C(c3ccc(Cl)cc3)N3C(=N[C@H]4CCCC[C@@H]43)N2)cc1 (stereo not given in full)	4%	15%	88.2% (active)	9%	7%	88.4% (active)	-14%	-27%	89.3% (active)	-1%	-5%	90% (active)	-1%	-1%	87.7% (active)	7%	7%	91.5% (active)
O=c1ccc2c(COc3ccc(Cl)cc3Cl)c3ccc(O)cc3oc-2c1	-4%	15%	78.5% (active)	-3%	-1%	45.8%	-2%	12%	73.9% (active)	9%	12%	26.7%	-4%	1%	25.1%	-6%	4%	60.1%
N#Cc1c(Cl)nsc1-c1ccc([N+](=O)[O-])cc1	-6%	35%	91.2% (active)	7%	65%	93% (active)	1%	33%	91.1% (active)	27%	59%	88.8% (active)	-6%	80% (active)	92.3% (active)	7%	87% (active)	84.6% (active)
CCN(CC)CCCC(C)Nc1cc(F)cc2cccnc12 (stereo not given)	10%	81% (active)	93.2% (active)	4%	31%	63.2%	28%	75% (active)	88.8% (active)	10%	30%	44.9%	15%	41%	88.3% (active)	20%	69%	85.9% (active)

From PubChem BioAssay (NCI)
